Data from PubChem BioAssay AID1946 (Johns Hopkins Ion Channel Center, 2009).
In all, about 2,400 compounds went through this assay and about 180 (7.5%) were called active. Only a selection was taken, and actives are over-represented in it overall. A number with no mark means an inactive call.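 The calls were made as follows: active = readout below zero, meaning a drop past 3 SD under the dofetilide-free negative control mean; inactive = the rest.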

Each molecule was assayed against Potassium voltage-gated channel subfamily KQT member 2 (Rattus norvegicus) (UniProt O88943) (assay: KCNQ2 blockade in CHO cells – cell-based, FluxOR thallium flux, counter-screen for hERG block protector project, confirmation (AID 1946)). Details: FluxOR thallium flux fluorescence, at 10 µM, stronger effect = lower value, zero marks the 3-SD hit cutoff.
Chain of Potassium voltage-gated channel subfamily KQT member 2 (Rattus norvegicus) (O88943 whole entry, looked up): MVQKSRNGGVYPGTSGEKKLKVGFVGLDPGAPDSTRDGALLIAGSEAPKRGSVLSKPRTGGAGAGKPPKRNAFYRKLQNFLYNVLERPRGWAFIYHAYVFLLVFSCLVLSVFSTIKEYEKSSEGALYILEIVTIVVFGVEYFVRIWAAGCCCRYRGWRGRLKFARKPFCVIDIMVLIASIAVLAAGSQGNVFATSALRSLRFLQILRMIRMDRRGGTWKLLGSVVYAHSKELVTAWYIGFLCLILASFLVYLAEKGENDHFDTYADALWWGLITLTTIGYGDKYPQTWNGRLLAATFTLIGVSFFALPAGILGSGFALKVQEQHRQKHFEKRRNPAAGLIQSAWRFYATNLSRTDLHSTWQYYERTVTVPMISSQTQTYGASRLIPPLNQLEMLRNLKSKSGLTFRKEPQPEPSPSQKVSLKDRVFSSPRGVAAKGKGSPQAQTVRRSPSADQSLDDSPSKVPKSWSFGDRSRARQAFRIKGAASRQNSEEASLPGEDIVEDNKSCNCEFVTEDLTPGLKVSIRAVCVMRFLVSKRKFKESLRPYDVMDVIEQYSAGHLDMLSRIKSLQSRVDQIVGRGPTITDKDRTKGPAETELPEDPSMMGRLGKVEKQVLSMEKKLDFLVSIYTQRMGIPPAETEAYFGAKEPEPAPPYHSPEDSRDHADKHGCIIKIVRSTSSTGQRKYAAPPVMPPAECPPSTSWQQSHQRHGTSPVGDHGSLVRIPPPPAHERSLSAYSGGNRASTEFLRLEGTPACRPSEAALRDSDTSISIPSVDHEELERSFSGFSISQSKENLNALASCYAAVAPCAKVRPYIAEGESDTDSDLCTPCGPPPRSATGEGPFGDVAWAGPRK

Point of comparison: O=C(NC(=S)Nc1ccccc1F)c1ccc(Br)o1, activity change vs negative control 81.1%. Against it:
- O=C(Nc1nc2c(Br)cc(Br)cc2c(=O)s1)C1CCC1 — lower, 40.8%
- O=C(Nc1cccnc1)c1ccc(COc2ccccc2Br)o1 — lower, 7.9%
- O=C(COc1ccc(Cl)cc1Cl)Nc1cccnc1 — lower, 11%
- CCc1cc2cc(C)cc(C)c2[nH]c1=S — lower, 29.9%
- Cc1c(Cl)cccc1NC(=S)N=Nc1c(O)n(CN2CCOCC2)c2ccccc12 — lower, 28.6%
- O=C(CN1C(=O)S/C(=C\c2cccs2)C1=O)Nc1ccc(O)c(C(=O)O)c1 — lower, 7.9%
- O=C(CN1C(=O)S/C(=C\c2cccs2)C1=O)Nc1ccc(C(=O)O)c(O)c1 — lower, 44.5%
- O=C(NC(=S)Nc1nc2ccc(F)cc2s1)c1ccco1 — higher, 82.7%
- CCC1(c2ccc(Cl)cc2)NC(=S)N(c2ccc(C)c(C)c2)N1 (configuration not stated) — higher, 124%
- CCCN(Cc1ccccc1)C(=S)NC(=O)c1ccccc1[N+](=O)[O-] — higher, 120%
- O=C(NC(=S)N1CCCC(C(F)(F)F)C1)c1ccc(F)cc1 (configuration not stated) — lower, 46.1%
- CCOc1ccc2nc(N3C(=O)/C(=C/c4ccc(Cl)cc4)NC3=S)sc2c1 — lower, 6.5%
- CN(C)c1oc(-c2ccccc2[N+](=O)[O-])nc1C#N — lower, 16.4%
- CCOC(=O)C(=CNc1cc(C)nn1C(C)(C)C)C(=O)OCC — lower, 13%
- CC1CCCCC1NC(=S)NC(=O)c1cccs1 (configuration not stated) — lower, 49.2%
- CCC1(c2ccc(Cl)cc2)NC(=S)N(c2ccccc2)N1 (configuration not stated) — higher, 108%
- COCCNC(=O)C(c1ccc(C)o1)N(Cc1ccc(OC)cc1)C(=O)Cn1nnc2ccccc21 (configuration not stated) — lower, 33.6%
- COc1cc(-c2nnc(SCC(=O)O)n2-c2ccccc2)cc(OC)c1OC — lower, 0.6%
- Cc1ccc(NC(=O)CSc2nnc(-c3cccnc3)n2-c2ccc(C)cc2)cc1 — lower, 12.3%
- CC1Cc2ccccc2N1C(=S)NC(=O)c1ccc(Cl)cc1Cl (configuration not stated) — higher, 83.8%
- COCCn1c(=S)[nH]c2sc3c(c2c1=O)CCC(C)C3 (configuration not stated) — lower, 81%
- CC(C)N(Cc1ccccc1)C(=S)NC(=O)C1(C)CC1(Cl)Cl (configuration not stated) — lower, 53.8%
- COc1cccc(C=Nc2cc(C)cc(C)c2)c1O — lower, 39.5%
- O=c1cc(-c2ccccc2)nc2c(-c3ccccc3)c(C(F)(F)F)[nH]n12 — the same, 81.1%
- COc1cc(NC(=O)c2ccccc2)c(OC)cc1NC(=O)Cc1ccc(Br)cc1 — lower, 26.8%
- O=C(O)COc1ccc(NC(=O)c2ccc3c(c2)C(=O)N(C2CCCCC2)C3=O)cc1 — lower, 21.1%
- Cn1cc(/C=N/n2cnc3scc(-c4ccc(Cl)cc4)c3c2=O)c2ccccc21 — lower, 9%
- S=c1[nH]cnc2scc(-c3ccccc3)c12 — lower, 74.3%
- Cc1c(N2C(=O)/C(=C\c3ccccc3O)SC2=S)c(=O)n(-c2ccccc2)n1C — higher, 90%
- S=c1[nH]cnc2scc(-c3ccc(Cl)cc3)c12 — lower, 49.5%
- CCOC(=O)c1sc(NC(=S)NC(=O)c2ccccc2)nc1C — lower, 20.3%
- CC1CCN(S(=O)(=O)c2ccc3nc(N4CCN(c5ccccc5)CC4)ccc3c2)CC1 — lower, 4.3%
- CC(=O)c1c(N)[nH]c(-c2ccccc2)nc1=S — lower, 22.9%
- Cc1ccc(CN2CCN(CC(=O)NC(C)c3ccc4c(c3)OCCO4)C2=O)cc1 (configuration not stated) — lower, 38.3%
- CN1C(=O)/C(=N/OC(=O)c2ccccc2)c2ccccc21 — lower, 8%
- Cc1ccc(NC(=O)c2ccc(CNS(=O)(=O)c3cccc(C(F)(F)F)c3)cc2)cc1 — lower, 8.1%
- CC(=O)c1ccc(S(=O)(=O)NCc2ccc(C(=O)N(C)CC(=O)Nc3cccc(F)c3)cc2)cc1 — lower, 5.5%
- O=c1c2ccc(Cl)cc2nc(-c2cccc(C(F)(F)F)c2)n1O — higher, 141%
- ON/C=N/C(=S)Nc1ncc(C(F)(F)F)cc1Cl — lower, 49.3%
- CC1(C)CC2CC(C)(CN2C(=S)NC(=O)c2ccccc2Cl)C1 (configuration not stated) — lower, 37.9%
- Cc1ccc(/C(O)=C/C(=O)C(=O)NC23CC4CC(CC(C4)C2)C3)cc1 — lower, 32.5%
- Cc1ccc(N=Cc2cc(Cl)cc(Cl)c2O)nc1 — lower, 53.9%
- Cc1cc(C)n(-c2nc3sc4c(c3c(=O)[nH]2)CCCC4)n1 — lower, 28%
- CN(C)CCNc1ncnc2c1sc1nc(N3CCCC3)c3c(c12)CC(C)(C)OC3 — lower, 8.8%
- CC(NC(=O)NC1CCCCC1)c1ccc2c(c1)OCO2 (configuration not stated) — lower, 72.4%
- COc1ccccc1C(=O)NNC(=O)C(=O)NC(C)(C)C — lower, 31.3%
- COc1ccc(NS(=O)(=O)c2ccc3ccccc3c2)c2ncccc12 — lower, 2%
- Cc1ccc(NS(=O)(=O)c2ccc(NC(=O)c3ccccc3C(=O)O)cc2)cc1C — lower, 10.8%

For O=C(Nc1cccnc1)c1ccc(COc2cc(Cl)ccc2Cl)o1, the activity change vs negative control was -5.5% (active).
In the case of Nc1nc2c(s1)CCc1c-2cnn1-c1ccccc1, the activity change vs negative control is reported as -0.2% (active).
With O=C(CN1C(=O)S/C(=C\c2cc(Cl)c(O)c(Cl)c2)C1=O)Nc1ccccc1 the activity change vs negative control was -7.3% (active).
CN(C)c1oc(-c2ccccc2)nc1C#N was tested, and the activity change vs negative control was -1.7% (active).
For Cc1ccc(C(=C2C3C=CC2C2C(=O)NC(=O)C32)c2ccc(C)cc2)cc1 (configuration not stated), the activity change vs negative control was -2.6% (active).
With N#Cc1cc(-c2ccccc2)nnc1Oc1ccccc1 the activity change vs negative control was -0.2% (active).
COc1ccc(-n2c(SCC#N)nnc2-c2cccnc2)cc1 was tested, and the activity change vs negative control was -1.2% (active).
OC(CNCC(c1ccc(Cl)cc1Cl)c1c[nH]c2ccccc12)c1ccccc1 (configuration not stated) was tested, and the activity change vs negative control was -12% (active).
With Cc1ccc(C)n1-n1c(C)nc2scc(-c3ccccc3)c2c1=O the activity change vs negative control was -3.2% (active).
With CC1CCN(c2ccc3c(c2)S(=O)(=O)c2ccccc2C3=O)CC1 the activity change vs negative control was -10.9% (active).
In the case of CN(CC(=O)Nc1ccc(Cl)cc1)C(=O)c1cccc(S(=O)(=O)NCc2ccccc2)c1, the activity change vs negative control is reported as -2.7% (active).
For Cc1cc(C)n(-c2nc(NCCCN(C)C)c3c4c(sc3n2)CCCC4)n1, the activity change vs negative control was -1.4% (active).
In the case of COc1ccccc1-n1cnc2cc(NS(=O)(=O)c3ccc(Br)cc3)ccc21, the activity change vs negative control is reported as -2.5% (active).
